A short description of assay [1]: qHTS profiling of the MIPE4 collection as inhibitors of Plasmodium falciparum (DD2) proliferation (AID 743345; call rule not given here). The note with it: P. falciparum Dd2 in erythrocytes, SYBR Green DNA, 72 h; at 28.5 µM (top of the series) unless noted. The gist of the method: (§1)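 Erythrocytes infected with P. falciparum (0.3% parasitemia, 2.5% hematocrit) incubated with compounds 72 h at 37 C, 5% CO2. Lysis with saponin/Triton buffer containing SYBR Green I, overnight at room temperature in the dark; DNA fluorescence (485/535 nm) normalised to 0.29 uM artemisinin and DMSO.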
Background: qHTS replaces the single test concentration by a dilution series.

The nature of assay [2]: qHTS profiling of the MIPE4 collection as inhibitors of Plasmodium falciparum (DD2) proliferation (Rep 2) (AID 743346; call rule not given here). The note with it: P. falciparum Dd2 in erythrocytes, SYBR Green DNA, 72 h; at 28.5 µM (top of the series) unless noted. An outline of the steps:
as §1

A short description of assay [3]: qHTS profiling of the MIPE4 collection as inhibitors of Plasmodium falciparum (HB3) proliferation (AID 743347; call rule not given here;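 also: plate controls were DMSO vehicle wells for no effect and artemisinin wells for full effect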). Conditions: P. falciparum HB3 in erythrocytes, SYBR Green DNA, 72 h; at 28.5 µM (top of the series) unless noted. The gist of the method: as §1
Assay [4] is described as follows: High-throughput drug toxicity screening in the BPDCN cell line Cal-1 (AID 1224825; call rule not given here). Conditions: Cal-1 BPDCN cell viability, qHTS; at 45.8 µM (top of the series) unless noted. An outline of the steps:
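Exponentially growing Cal-1 cells, 500 per well in phenol red-free RPMI with 10% FBS, were exposed to compounds for 48 h at 37 °C, 5% CO2. Viability was read by CellTiter-Glo luminescence and normalised to DMSO (100%) and 9.2 uM bortezomib (0%).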

Assay [5] in a line: qHTS assay for measurement of the activity of small molecule inhibitors on Zika virus induced Caspase-3 activity in human iPSC derived neural progenitor cells (hNPCs) (AID 1224857). Also: % of control where 0% means no effect; nearly all actives have a fitted effect of over 65% in size. The gist of the method: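 Values are percent inhibition of virus-induced caspase-3/7 signal, scaled between uninfected cells and ZIKV-infected cells. Infection used 2 FFU/cell for 6 h after 1 h compound exposure.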

Assay [6] can be described thus: qHTS assay for measurement of the activity of small molecule inhibitors on Zika virus induced Caspase-3 activity in human astrocytoma cells (AID 1224859).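 Also: plate controls were ZIKV-infected untreated cells for no effect and uninfected cells for full effect.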 An outline of the steps: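 Compound added 1 h pre-infection; ZIKV 2 FFU/cell on SNB-19 cells, 6 h, 37 C/5% CO2. Caspase-Glo 3/7 luminescence; values as % inhibition of ZIKV-induced caspase activity.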
A short description of assay [7]: qHTS Screen of the MIPE 4.0 Collection Against Ewings Sarcoma (RDES) (AID 1259252). Also: nearly all actives have a fitted effect of over 35% in size. Also: potency is read from the fitted curve at half-maximal effect. The gist of the method:
(§2)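 Here, cells in 5% FBS RPMI were exposed for two days (48 h) to compound dilutions added four hours after plating. ATP-based CellTiter-Glo luminescence measured viability, normalized to vehicle and no-cell blanks.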

Assay [8] is described as follows: qHTS Screen of the MIPE 4.0 Collection Against Ewings Sarcoma (TC71) (AID 1259253). Also: nearly all actives have a fitted effect of over 40% in size. Also: potency is read from the fitted curve at half-maximal effect. The gist of the method:
as §2

Assay [9] can be described thus: qHTS Screen of the MIPE 4.0 Collection Against Ewings Sarcoma (EW8) (AID 1259255). Also: nearly all actives have a fitted effect of over 35% in size. Also: potency is read from the fitted curve at half-maximal effect.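 As to viability: 100% = DMSO-treated cells and 0% = medium-only wells without cells.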 An outline of the steps: as §2
Assay [10] is described as follows: qHTS profiling for inhibitors of Plasmodium falciparum (HB3) proliferation (AID 743324).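 Also: 100% = DMSO vehicle wells and 0% = artemisinin-treated control wells.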 Conditions: Plasmodium falciparum HB3 blood-stage proliferation; at 28.7 µM (top of the series) unless noted. The gist of the method:
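P. falciparum HB3 grown in erythrocytes (0.3% parasitemia, 2.5% hematocrit final) with compound for 72 h at 37 C, 5% CO2. Parasite DNA detected by SYBR Green after saponin/triton lysis overnight; normalized to 0.29 uM artemisinin and DMSO.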

The nature of assay [11]: qHTS profiling of the MIPE4 collection as inhibitors of Plasmodium falciparum (3D7) proliferation (AID 743344; call rule not given here;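 also: scaled between DMSO vehicle wells and 0.29 µM artemisinin as full inhibition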). The note with it: P. falciparum 3D7 in erythrocytes, SYBR Green DNA fluorescence, 72 h; at 28.5 µM (top of the series) unless noted. An outline of the steps:
as §1

The nature of assay [12]: qHTS Screen of the MIPE 4.0 Collection Against Ewings Sarcoma (TC32) (AID 1259256). Also: nearly all actives have a fitted effect of over 45% in size. Also: potency is read from the fitted curve at half-maximal effect. The gist of the method: as §2

Records with an inconclusive call do not appear. Calls of active or inactive are those of the source. Unless noted, calls follow the shape of the dose curve; as a rule, active = well fitted curve in the direction sought with a large enough effect; inconclusive = small, poorly fitted or top-dose-only effect, or another doubt; inactive = no such curve, though single readings can be large; an effect the other way counts as inactive or inconclusive.

`CC(C)C[C@@H](N)[C@H](O)C(=O)N[C@H](C(=O)N[C@H](C(=O)N[C@@H](CC(=O)O)C(=O)O)C(C)C)C(C)C` returned a parasite growth remaining, % of DMSO control (lower = more inhibition) in assay [1] of 99.5%. In [2], the parasite growth, % of control (lower = inhibition) is 127%. Also, in [3], the growth, % of control stood at 107%. The viability (% of control) in assay [4] was 104%. Further, the Potency entry in assay [5], in assay [6] and in assay [9] was “inactive” in each case. The Potency is 20.9 µM (active) in assay [7] and 18.7 µM (active) in assay [8].
Regarding `C=C[C@@H]1CN2CCC1C[C@@H]2C(O)c1ccnc2ccc(OC)cc12` (stereo partly specified), in assay [10], the remaining proliferation (% of control), lower = more inhibition was 2.91%. This compound also returned a parasite growth, % of DMSO control in assay [11] of 8.37%. Also, the parasite growth remaining, % of DMSO control (lower = more inhibition) in assay [1] turned out to be 9.53%. The parasite growth, % of control (lower = inhibition) in assay [2] came to 12%. In addition, the growth, % of control in assay [3] is 3.29%. For the same compound, the viability (% of control) in assay [4] was determined as 86%. The Potency in assay [7] is 3.72 µM (active); in assay [8], 4.18 µM (active); in assay [12], 1.18 µM (active).
With `O=C(NCCCCN1CCOCC1)c1cc2ccccc2o1`, the parasite growth remaining, % of DMSO control (lower = more inhibition) in [1] amounted to 99.3%. Moreover, the parasite growth, % of control (lower = inhibition) in [2] stood at 41.5%. This compound also showed a growth, % of control in [3] of 87.4%. For the same compound, the viability (% of control) in [4] was 109%. Also, the Potency result in assay [5], in [6] and in [7] was “inactive” each time.
In the case of `Nc1[nH]nc2nnc(-c3c(-c4ccccc4)nn4ccccc34)cc12`, the parasite growth, % of DMSO control in assay [11] was 25%. Besides, in [1], the parasite growth remaining, % of DMSO control (lower = more inhibition) is 97%. Further, in [2], the parasite growth, % of control (lower = inhibition) stood at 46.8%. Further, the growth, % of control in assay [3] worked out at 26%. Also, the viability (% of control) in [4] turned out to be 6.85%. The Potency result in assay [5] and in assay [6] was “inactive” each time. Moreover, the Potency is 5.9 µM (active) in assay [7], 8.33 µM (active) in assay [8] and 11.8 µM (active) in assay [12].
Compound `CCNC(=O)Nc1ccc(Oc2ncnc(N)c2C=NOC)cc1Cl` had a parasite growth, % of DMSO control in [11] of 71.9%. In assay [1], this compound returned a parasite growth remaining, % of DMSO control (lower = more inhibition) of 81.9%. For the same compound, the parasite growth, % of control (lower = inhibition) in assay [2] is 67%. The same compound showed a growth, % of control in [3] of 50.6%. Further, the viability (% of control) in assay [4] came out at 17%. In addition, the Potency entry in [5], in [6] and in assay [8] was “inactive” each time. In addition, the Potency in assay [7] and in [9] was 8.33 µM (active) each time.
The compound `CN[C@H]1[C@@H](O[C@@H]2[C@H](O[C@@H]3[C@@H](O)[C@@H](O)[C@@H](N=C(N)N)[C@@H](O)[C@@H]3N=C(N)N)O[C@H](C)[C@@]2(O)C=O)O[C@@H](CO)[C@@H](O)[C@H]1O` registered a parasite growth, % of DMSO control in assay [11] of 99% [at 9.64 µM]. The compound also returned a parasite growth remaining, % of DMSO control (lower = more inhibition) in [1] of 94.4% [at 9.64 µM]. In [2], the parasite growth, % of control (lower = inhibition) turned out to be 87.4% [at 9.64 µM]. Also, the viability (% of control) in assay [4] is 118% [at 15.3 µM]. Besides, the Potency entry in assay [6], in assay [7], in assay [9] and in [12] was “inactive” in each case.
For the compound `CC1=C(CC(=O)O)c2cc(F)ccc2C1=Cc1ccc(S(C)=O)cc1` (stereo unspecified), the parasite growth, % of DMSO control in assay [11] turned out to be 79.1%. The compound also gave a parasite growth remaining, % of DMSO control (lower = more inhibition) in assay [1] of 91.5%. The parasite growth, % of control (lower = inhibition) in assay [2] is 64.2%. Besides, in assay [3], the growth, % of control amounted to 52.4%. Moreover, the viability (% of control) in [4] is 7.86%. Moreover, the Potency result in [5] is “inactive”. The Potency in assay [7] was 1.18 µM (active); in assay [8], 1.32 µM (active); in assay [12], 1.48 µM (active).
`C[C@@H]1[C@H](C)CC[C@]2(C(=O)O)CC[C@]3(C)C(=CC[C@@H]4[C@@]5(C)CC[C@H](O)C(C)(C)[C@H]5CC[C@]43C)[C@@H]12` registered a parasite growth, % of DMSO control in assay [11] of 4.81% [at 57.5 µM]. The parasite growth remaining, % of DMSO control (lower = more inhibition) in assay [1] amounted to 55.6% [at 57.5 µM]. For the same compound, in assay [2], the parasite growth, % of control (lower = inhibition) stood at 8% [at 57.5 µM]. In addition, the growth, % of control in assay [3] was determined as 3.02% [at 57.5 µM]. The viability (% of control) in [4] amounted to 29% [at 92.2 µM]. For the same compound, the Potency result in [5] and in [6] was “inactive” each time. In addition, the figures for the Potency in assay [7], in [9] and in [12] were 2.7 µM (active), 5.4 µM (active) and 1.52 µM (active), respectively.
In assay [1], `C[C@]12CCC3=C4CCC(=O)C=C4CC[C@@H]3[C@H]1CC[C@@]2(O)CC#N` showed a parasite growth remaining, % of DMSO control (lower = more inhibition) of 97.5%. Also, in [2], the parasite growth, % of control (lower = inhibition) is 71%. In [3], this compound displayed a growth, % of control of 93%. Also, the Potency entry in [5], in [6], in [7], in [8], in [9] and in [12] was “inactive” throughout.
In assay [11], `COc1cc2nccc(Oc3ccc(NC(=O)Nc4ccc(F)cc4F)c(F)c3)c2cc1OC` had a parasite growth, % of DMSO control of 17.2%. Moreover, the parasite growth remaining, % of DMSO control (lower = more inhibition) in assay [1] stood at 36.3%. Further, the parasite growth, % of control (lower = inhibition) in assay [2] was 46.4%. Also, the growth, % of control in assay [3] came out at 9.7%. Further, the viability (% of control) in assay [4] was 86.2%. The Potency entry in assay [5] and in assay [6] was “inactive” throughout. The Potency in [7] was 14.8 µM (active); in assay [9] it was 16.6 µM (active); in assay [12], 6.62 µM (active).

Source of the values: PubChem BioAssay (NCATS).
